Results taken from the supplement of paper PMC6992640.
± gives the standard deviation of the averaged measurements.

Columns and labels:
Assay in all cases: cell viability (% of vehicle); higher = less cytotoxic
Conditions in all cases: 10 µM; 72 h
HCI01 = tested on: HCI01 (cells of a triple-negative basal-like breast cancer xenograft)
HCI03 = tested on: HCI03 (cells of an ER-positive luminal breast cancer xenograft)
HCI09 = tested on: HCI09 (cells of a triple-negative luminal androgen receptor type breast cancer xenograft)
HCI11 = tested on: HCI11 (cells of an ER-positive luminal breast cancer xenograft)
HCI13 = tested on: HCI13 (cells of an ER-positive luminal breast cancer xenograft)
HCI16 = tested on: HCI16 (cells of a triple-negative basal-like breast cancer xenograft)
UCD52 = tested on: UCD52 (cells of a triple-negative basal-like breast cancer xenograft)
WHIM2 = tested on: WHIM2 (cells of a triple-negative basal-like breast cancer xenograft)
WHIM30 = tested on: WHIM30 (cells of a triple-negative basal-like breast cancer xenograft)
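Further: PDX cells carrying CMV promoter-driven luciferase, viability read as total photon flux per second by IVIS imaging following D-luciferin, vehicle control 0.1% DMSO.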

Structure (SMILES)	cell viability (HCI01)	cell viability (HCI03)	cell viability (HCI09)	cell viability (HCI11)	cell viability (HCI13)	cell viability (HCI16)	cell viability (UCD52)	cell viability (WHIM2)	cell viability (WHIM30)
N[C@@H](CCC(=O)N[C@@H](CS)C(=O)NCC(=O)O)C(=O)O [L-Glutathione Reduced]	103 ± 5.7	115	107 ± 4	85.3	104 ± 6.7	113	99.8 ± 5.5	98.6 ± 5	131 ± 2.4
CN(C)CCc1c[nH]c2ccc(Cn3cncn3)cc12.O=C(O)c1ccccc1 [Rizatriptan Benzoate]	108 ± 11	118	137 ± 72	121	110 ± 21	106	102 ± 9.9	86.3 ± 21	124 ± 6.5
O=c1cc[nH]c(=S)[nH]1 [2-Thiouracil]	107 ± 6.1	139	94.4 ± 19	103	82.4 ± 8.2	112	91.8 ± 2.9	117 ± 34	178 ± 5.9
COc1ccc(C2CNC(=O)C2)cc1OC1CCCC1 (stereo not drawn) [S- (+)-Rolipram]	144 ± 9	152	94.4 ± 32	121	144 ± 31	136	99.5 ± 11	117.8 ± 0.47	134 ± 9.9
Cl.NNc1nncc2ccccc12 [Hydralazine HCl]	142 ± 22	131	113 ± 9.5	79.8	121 ± 7.1	180	162 ± 3.2	148 ± 5.5	151 ± 11
CC(OC1OCCN(Cc2nc(=O)n(P(=O)(O)O)[nH]2)C1c1ccc(F)cc1)c1cc(C(F)(F)F)cc(C(F)(F)F)c1.CNCC(O)C(O)C(O)C(O)CO.CNCC(O)C(O)C(O)C(O)CO (stereo not drawn) [Fosaprepitant dimeglumine salt]	67.4 ± 51	103	52.4 ± 27	85.1	76.2 ± 6.3	91.7	57.2 ± 7.3	79.7 ± 44	109 ± 2.4
O=C(O)C=Cc1ccccc1 [Cinnamic acid]	98.7 ± 32	108	96 ± 4.4	94.3	107 ± 15	121	98.4 ± 12	105 ± 15	117.9 ± 0.11
CCC1=C(C)CN(C(=O)NCCc2ccc(S(=O)(=O)NC(=O)NC3CCC(C)CC3)cc2)C1=O (stereo not drawn) [Glimepiride]	158 ± 17	123	86.6 ± 14	147	93.2 ± 11	158	129 ± 3.5	105 ± 6.7	164.4 ± 0.77
CN1CCC(=C2c3ccccc3CCn3c(C=O)cnc32)CC1 [Alcaftadine]	94.1 ± 31	117	94.3 ± 18	86.9	120 ± 20	124	92.4 ± 10	97.9 ± 3.4	114 ± 6.9
Nc1ccc(C(=O)NCC(=O)[O-])cc1.[Na+] [Sodium 4-amiropparaty Hyalrate]	107.1 ± 0.65	109	122 ± 35	110	112 ± 12	107	91.5 ± 8.8	95.4 ± 6	171 ± 21
CCOc1nc2cccc(C(=O)O)c2n1Cc1ccc(-c2ccccc2-c2nc(=O)o[nH]2)cc1 [Azilsartan]	79.7 ± 44	142	84.8 ± 13	92	99.8 ± 2.6	96.2	83.3 ± 7.1	97.9 ± 13	97.5 ± 2.2
CC(c1ncncc1F)C(O)(Cn1cncn1)c1ccc(F)cc1F (stereo not drawn) [Voriconazole]	121 ± 8.9	133	98.8 ± 11	121	137 ± 7.1	115	106 ± 22	105 ± 9.5	137 ± 22
CCCC(C(=O)OCCN(CC)CC)(c1ccccc1)c1ccccc1.Cl [SKF 525A (hydrochloride)]	103 ± 33	123	93.8 ± 1.2	66.3	103 ± 28	130	61.5 ± 5.9	99.1 ± 11	119.8 ± 0.2
CC(=O)N[C@H](Cc1ccc2ccccc2c1)C(=O)N[C@H](Cc1ccc(Cl)cc1)C(=O)N[C@H](Cc1cccnc1)C(=O)N[C@@H](CO)C(=O)N[C@@H](Cc1ccc(O)cc1)C(=O)N[C@H](CCCNC(N)=O)C(=O)N[C@@H](CC(C)C)C(=O)N[C@@H](CCCNC(=N)N)C(=O)N1CCC[C@H]1C(=O)N[C@H](C)C(N)=O [Cetrorelix]	111 ± 16	131	96.7 ± 19	102	190 ± 48	151	96.1 ± 7	122 ± 61	132 ± 7.8
CN1CCN(c2c(F)cc3c(=O)c(C(=O)O)cn4c3c2OCN4C)CC1 [Marbofloxacin]	99.12 ± 0.67	99.3	69.9 ± 9	138	129 ± 17	114	136 ± 18	75.5 ± 2.6	148 ± 30
CC(=O)Oc1cc2c(s1)CCN(C(C(=O)C1CC1)c1ccccc1F)C2.Cl (stereo not drawn) [Prasugrel hydrochloride]	140 ± 12	137	109 ± 14	120	74.2 ± 5.5	149	110 ± 20	110.1 ± 0.98	133 ± 10
CCOC(=O)C(CCc1ccccc1)NC(C)C(=O)N1C(=O)N(C)CC1C(=O)O.Cl (stereo not drawn) [Imidapril HCl]	105 ± 8.3	113	99.8 ± 7.1	102	126 ± 1.4	94.2	78 ± 3.8	105 ± 3.3	104 ± 10
CN1CCCC1c1cccnc1.O=C(O)C(O)C(O)C(=O)O.O=C(O)C(O)C(O)C(=O)O (stereo not drawn) [Nicotine Difartrate]	115 ± 7.3	107	126 ± 40	114	99.2 ± 3.9	98.7	100 ± 12	99.6 ± 9.8	121 ± 2.7
CC(=O)Oc1cc(C(F)(F)F)ccc1C(=O)O [Triflusal]	108 ± 22	129	97 ± 13	101	107 ± 1.9	98.4	76 ± 3.1	107 ± 17	85.4 ± 4.2
CC(S)C(=O)NCC(=O)O (stereo not drawn) [Tiopronin (Thiola)]	104 ± 4.1	109	54.6 ± 48	107	105 ± 18	99.3	93.7 ± 3.6	103 ± 14	115 ± 4.5
CN(C)CCCN1c2ccccc2CCc2ccc(Cl)cc21.Cl [Clomipramine HCl]	102 ± 22	108	74.2 ± 2.6	69.7	88.4 ± 10	88.4	61.1 ± 1.7	58 ± 1.1	94.4 ± 13

Structure (SMILES)	cell viability (HCI01)	cell viability (HCI03)	cell viability (HCI09)	cell viability (HCI11)	cell viability (HCI13)	cell viability (HCI16)	cell viability (UCD52)	cell viability (WHIM2)	cell viability (WHIM30)
COc1ccc(-c2nc3ccc(C4=NNC(=O)CC4C)cc3[nH]2)cc1 (stereo not drawn) [Pimobendan]	134 ± 7.2	132	129 ± 48	132	146 ± 11	121	119 ± 5.9	168.4 ± 1.3	119 ± 7
Nc1cccc2c1CN(C1CCC(=O)NC1=O)C2=O (stereo not drawn) [Lenalidomide (CC-5013)]	111 ± 4.1	107	85.5 ± 10	102	80.5 ± 0.91	101	80.5 ± 12	78.6 ± 3.5	134 ± 6.6
COc1cc2nccc(Oc3ccc(NC(=O)C4(C(=O)Nc5ccc(F)cc5)CC4)cc3)c2cc1OC	108 ± 6.6	114	91.5 ± 2	88.9	97.7 ± 13	93.8	88.3 ± 15	90.1 ± 11	116 ± 3.4
CC(C)NCC(O)c1ccc(NS(C)(=O)=O)cc1.Cl (stereo not drawn) [Sotalol hydrochloride]	102 ± 11	150	109 ± 2.9	111	126 ± 18	144	116 ± 4.6	110 ± 5.1	118 ± 2.6
Cl.c1ccc(CC2=NCCN2)cc1 [Tolazoline HCl]	94.2 ± 1.9	100	92 ± 13	91.4	118 ± 8.5	115	92.7 ± 2.9	105 ± 5.3	87.3 ± 5
CCn1cc(C(=O)O)c(=O)c2cc(F)c(N3CCNC(C)C3)c(F)c21.Cl (stereo not drawn) [Lomefloxacin HCl]	97.5 ± 19	95.2	94.5 ± 7.8	96.1	76 ± 14	107	91.5 ± 2.9	83.75 ± 0.15	150 ± 10
CCN(CC)C(=S)SSC(=S)N(CC)CC [Disulfiram]	140 ± 49	75.8	71.6 ± 4.1	66.5	90 ± 5.2	92.3	82.3 ± 8.8	102 ± 8	115 ± 14
CN(C)CCC=C1c2ccccc2Sc2ccc(Cl)cc21 [Chlorprothixene]	85.8 ± 14	87.1	71.9 ± 13	93.9	105 ± 2.6	83.8	54.4 ± 2.5	49.9 ± 20	124 ± 13
CCCN(CCC)C(=O)C1=Cc2ccc(-c3ccc(C(=O)N4CCCC4)cc3)cc2NC(=N)C1 [Motolimod (VTX-2337)]	100 ± 41	97.5	32.1 ± 0.89	63.6	76.6 ± 7	105	66 ± 3.8	71 ± 15	100 ± 12
CCCCCCCCCCCCCCCCO [1-Hexadecanol]	108 ± 3.9	95.9	97.8 ± 12	95.2	107 ± 84	109	67.1 ± 5.9	94.2 ± 11	84.7 ± 8.4
Nc1nc(=O)c2c([nH]1)NCC(CNc1ccc(C(=O)NC(CCC(=O)[O-])C(=O)[O-])cc1)N2C=O.O.O.O.O.O.[Ca+2] (stereo not drawn) [Leucovorin Calcium]	104 ± 22	102	131 ± 55	83.9	108 ± 13	127	122 ± 2.5	67.9 ± 22	156 ± 29
C[N+]1(C)CCC(OC(=O)C(O)(c2ccccc2)C2CCCC2)C1.[Br-] (stereo not drawn) [Glycopyrrolate]	110 ± 5.3	152	123 ± 51	99.3	117 ± 12	94.8	95.6 ± 5.1	100 ± 5.2	83.6 ± 6.5
Clc1ccc(COC(Cn2ccnc2)c2ccc(Cl)cc2Cl)c(Cl)c1 (stereo not drawn) [Miconazole]	109 ± 41	87.6	62.3 ± 36	82	47.3 ± 10	120	74.4 ± 3	99.6 ± 24	128 ± 3.7
Cc1ccc2c(Cl)cc(Cl)c(O)c2n1 [Chlorquinaldol]	102 ± 27	109	31.6 ± 15	52.7	105 ± 17	105	69.6 ± 16	94.2 ± 31	94 ± 5.7
COC(=O)C1=C(C)NC(C)=C(C(=O)OC(C)C)C1c1cccc2nonc12 (stereo not drawn) [Isradipine (Dynacirc)]	111 ± 18	118	48.7 ± 41	91.9	109 ± 6.2	117	76.2 ± 9.4	92.5 ± 11	88.7 ± 3.6
Cc1ccc(C(=O)c2cc(O)c(O)c([N+](=O)[O-])c2)cc1 [Tolcapone]	70.6 ± 40	52.5	14.6 ± 1.4	57.5	64.16 ± 0.48	84.2	71.6 ± 18	117 ± 26	120 ± 7.5
CN(CCOc1ccc(CC2SC(=O)NC2=O)cc1)c1ccccn1.O=C(O)C=CC(=O)O (stereo not drawn) [Rosiglitazone maleate]	132 ± 20	115	94 ± 16	90.1	107.5 ± 0.5	99.6	105 ± 7.2	156 ± 25	136 ± 25
CCCC1CC(C(=O)NC(C(C)Cl)C2OC(SC)C(O)C(O)C2O)N(C)C1.Cl (stereo not drawn) [Clindamycin HCl]	101 ± 7.5	122	99.45 ± 0.17	104	88.2 ± 19	142	117 ± 2.3	106 ± 33	122 ± 2.6
Cc1cccc(N(C)C(=S)Oc2ccc3ccccc3c2)c1 [Tolnaftate]	113 ± 28	140	72.7 ± 30	95.2	96.2 ± 8.2	108	71.2 ± 2.5	91.6 ± 8.1	131 ± 9.2
CN1C(C(=O)Nc2ccccn2)=C(O)c2ccccc2S1(=O)=O [Piroxicam]	103 ± 9.8	102	53.8 ± 29	133	103 ± 3.6	90.5	88.27 ± 0.58	91.5 ± 17	117 ± 13
N#CC1CC2CC2N1C(=O)C(N)C12CC3CC(CC(O)(C3)C1)C2 (stereo not drawn) [Saxagliptin]	95 ± 7.6	145	82.1 ± 5.7	89.2	85.7 ± 7	93.8	97.4 ± 5.6	123 ± 7.2	98 ± 2.8
